# Only some compounds are listed: those with a hit (about 3.3% of all), similar ones and a draw of the others.
# C2C12 statin: suppressors of statin myotoxicity in C2C12 myotubes, primary screen, cell-based, single point, plate reader | C2C12 myotubes + simvastatin, ATP luminescence, 48 h; scaled: DMSO 0, geranylgeraniol control 100 | rescue of ATP level, % at 7.49 µM | 330,000 tested, 0.78% active | AID 602340, 2012;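 active means mean ATP rescue above about 67%, or every replicate alone reaching that limit, limit read from the data, passing the limit was not always enough; inconclusive means no clear call, values can overlap the other calls; inactive means mean under the limit and some replicate under it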;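 further: myotubes were challenged with 10 µM simvastatin during compound exposure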
# GAA850 FXN act: FXN promoter activators, primary screen, cell-based, luciferase luminescence, HEK293 lucGAA850; HEK293 lucGAA850 FXN promoter luciferase reporter, 24 h; percent of 10 µM SAHA response; activation, % at 6 µM; 360,000 tested, 0.56% active;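 active means activation above the average of all compounds screened plus 3 SD, cutoff fixed separately per campaign, cut at about 7.5% in these data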;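 further: 0% = DMSO wells and 100% = 10 µM SAHA wells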
# esBAF inh: Bmi1 luciferase reporter increase in mESCs, primary screen, esBAF inhibitor project, mouse ES cells, Bmi1 luciferase knock-in, single point; 24 h; 100% = twice the neutral-well signal; reporter increase, % at 12.5 µM; 350,000 tested, 2% active; AID 602393, 2012; in the data active means activation above about 40%; inconclusive means no clear call, values can overlap the other calls;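 further: 0% = median of the plate's neutral control wells and 100% = double that signal; a rise in the Bmi1 reporter signal indicates esBAF inhibition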
# Wnt act: Wnt/beta-catenin pathway activators, primary screen, cell-based, plate reader, single point; Wnt/beta-catenin reporter cell assay, activator; activation, % at 9.35 µM; 300,000 tested, 1.2% active; in the data active means activation above about 30%, passing the limit was not always enough; inconclusive means no clear call, values can overlap the other calls;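 further: 0% = neutral control wells and 100% = positive control wells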
# MITF TRPM1 HTS: activators of MITF-driven TRPM1 promoter reporter, primary screen, cell-based, SK-MEL-5, luciferase, single point. 300,000 tested, 0.75% active. activation, % at 12.5 µM. SK-MEL-5 TRPM1-promoter luciferase, 24 h; % of positive control, neutral wells = 0;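 active means mean activation of at least 80% with every replicate also reaching 80%; inconclusive means mean reaches 80% but some replicate falls short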;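 further: 0% = neutral control wells and 100% = parthenolide positive control wells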
# * hit, by the source's call; ? = inconclusive; . = not tested or not shown.
SMILES,C2C12 statin,GAA850 FXN act,esBAF inh,Wnt act,MITF TRPM1 HTS
O=C(Nc1ccc(Cl)cc1)N[C@@H]1CC[C@H](CCn2cc(C3(O)CCCC3)nn2)O[C@@H]1CO,-2.2,.,2.5,.,.
C[C@H]1CCCCO[C@H](CN(C)C(=O)C2CCCCC2)[C@@H](C)CN([C@@H](C)CO)C(=O)c2cc(NS(=O)(=O)c3cn(C)cn3)ccc2O1,.,.,-1.5,.,.
O=C(c1ccccc1)c1ccc2nc(-c3ccco3)c(-c3ccco3)nc2c1,3.0,5.0,39.5,36.4*,64.5
N#C[C@@H]1[C@@H](c2ccccc2)[C@H](CO)N1S(=O)(=O)c1ccc(-c2ccccc2)cc1,87.9*,.,0.1,.,.
COC(=O)c1sccc1NC(=O)Nc1cccc(C)c1,-3.4,3.1,94.8*,12.0,18.9
CCCSc1nnc(-c2c[nH]c3ccccc23)n1CC,-25.7,-1.0,4.6,4.6,15.1
COc1cccc2sc3ccc(C#CC4(O)CCCCC4)cc3c(=O)c12,0.1,2.8,23.1,19.9,106.6*
N/C(=N\OC(=O)c1cc(Br)ccc1Cl)c1cccnc1,.,1.4,.,-0.4,15.8
CO[C@@H]1CN(C)C(=O)c2cc(NC(=O)C3CC3)ccc2OC[C@H](C)N(C(=O)c2ccccc2F)C[C@@H]1C,-2.0,.,4.5,.,.
Brc1ccc(-c2cn3ccccc3n2)cc1,-25.0,1.2,-23.2,49.1*,21.7
CCCC#Cc1cnc2c(c1)C(=O)N([C@H](C)CO)C[C@@H](C)[C@@H](CN(C)C(=O)NC1CCCC1)O2,2.8,.,3.3,.,.
CCOC(=O)C1=NN(c2ccc(Cl)cc2)C(=O)C1,.,5.8,.,64.8*,145.1*
COc1ccc(CCC(=O)Nc2nc3ccccc3[nH]2)cc1,4.3,1.9,46.0*,.,39.9
O=C(Nc1ncc(Cc2ccccc2)s1)C1COc2ccccc2O1 (stereo not given),-9.2,3.0,52.9*,.,?
N#C[C@@H]1[C@@H](c2ccc(-c3ccc(F)cc3)cc2)[C@H](CO)N1C(=O)Cc1ccccc1,75.2*,.,-1.2,.,.
Cc1cc(-c2nnc(CCC(=O)N(CC3CCC3)CC3CCCO3)o2)no1 (stereo not given),5.4,2.6,47.0*,-0.8,31.9
COCCNc1oc(/C=C/c2ccccc2)nc1C#N,.,4.7,.,45.6*,102.8*
CC(=O)Nc1ccc(-c2cc(NC(C)=O)n(-c3ccccc3)n2)cc1,-8.8,2.4,-6.8,.,1.6
Cc1ccc(C(=O)Nc2ncc(Cc3ccccc3)s2)o1,2.2,0.2,3.7,51.1*,34.7
Cc1ccc(C(=O)Nc2ccc(C(=O)N/N=C/c3c[nH]c4ccccc34)cc2)cc1,.,-0.6,.,7.3,1.0
CCCN1C(=O)c2ccc(C(=O)Nc3ccc4c(c3)OCO4)cc2C1=O,-12.9,-1.4,62.8*,8.6,66.3
O=C(Cn1ccc2ccccc2c1=O)NCCC(=O)N1CCN(C(=O)c2ccco2)CC1,78.0*,-1.6,-2.5,-1.2,-0.5
Cc1cc(C(=O)Nc2ccc3c(c2)C(=O)N(C)[C@@H]2CC[C@@H](CC(=O)NC4CCCC4)O[C@H]2CO3)no1,36.7,.,-6.4,.,.
C[C@@H]1CN([C@@H](C)CO)S(=O)(=O)c2ccc(-c3ccc(F)cc3)cc2O[C@@H]1CN(C)C(=O)Nc1ccc(F)cc1,-43.7,.,.,.,.
COc1ccc(CSc2nnnn2-c2ccccc2)cc1,28.7,0.3,4.9,.,19.2
SMILES,C2C12 statin,GAA850 FXN act,esBAF inh,Wnt act,MITF TRPM1 HTS
COc1cc(OC)c(C2=NOC(C(=O)N3CCCc4ccccc43)C2)cc1Cl (stereo not given),134.9*,2.5,-0.6,.,10.4
O=C(Nc1ccccc1Cl)c1cccc(COc2cc(Cl)ccc2Cl)c1,.,0.8,.,37.8*,45.2
O=[N+]([O-])c1ccc2oc(/C=C/c3ccc(O)cc3)nc2c1,9.9,3.2,41.9*,11.1,.
C[C@H](CO)N1C[C@H](C)[C@@H](CN(C)C(=O)Nc2cccc3ccccc23)Oc2ccc(NC(=O)Nc3ccc4c(c3)OCO4)cc2CC1=O,43.8,.,6.8,.,.
Cc1nc(NC(=O)c2ccccc2)sc1-c1csc(NCc2ccccc2)n1,-25.3,-0.4,18.2,-0.3,6.3
COc1ccc(-n2nnnc2SCc2nc3ccccc3s2)cc1,7.5,2.0,70.9*,.,30.1
COc1cc(/C=C(/C#N)C(=O)Nc2ccccc2)c(Br)cc1OCc1ccc(C(=O)O)cc1,-4.1,0.4,8.0,13.5,12.0
CN(C)C(=O)C[C@H]1C=C[C@H](NC(=O)C2CCC2)[C@@H](CO)O1,-6.8,.,3.1,.,.
Oc1[nH]c2ccccc2c1N=Nc1cccc(Cl)c1,-2.8,6.6,51.9*,16.7,34.7
CCc1cc2c(=O)[nH]c(-c3ccccn3)nc2s1,.,-16.3,.,34.1*,-27.2
COc1ccc(N/C=C2/Sc3ccccc3NC2=O)cc1,-0.4,3.1,53.4*,-0.9,46.8
O=C(COC(=O)c1cccc(-n2cnnn2)c1)c1ccccc1,-0.4,-0.1,-1.6,1.2,11.2
COc1ccc(-c2csc(C(O)c3ccccc3)n2)cn1 (stereo not given),11.5,0.2,60.6*,.,.
O=C(O)C(=O)/C(=C\c1cccc(Cl)c1)c1ccc2ccccc2n1,-1.9,6.5,78.4*,39.6*,22.8
CC(=O)c1cccc(NC(=O)Nc2ccccc2)c1,-1.0,3.2,22.3,6.5,38.8
Clc1ccc(C=NN2CCCCCC2)c(Cl)c1,-2.8,3.3,39.2,16.2,21.3
O=C(COc1ccc(Cl)cc1)Nc1ccc(Cl)cn1,-24.6,2.9,33.8,.,67.4
CCCN(C)C[C@@H]1Oc2cc(C#CC3CCCCC3)ccc2S(=O)(=O)N([C@@H](C)CO)C[C@H]1C,-50.0,.,-1.2,.,.
O=C(NCc1nnc(SCC(=O)N2CCN(c3ccccc3)CC2)o1)c1ccco1,93.4*,0.6,-4.1,.,-5.7
Cn1ccnc1SCC(=O)c1cccc(C(F)(F)F)c1,0.7,3.4,33.2,24.5,88.6*
O=C(N=C1SCC(=O)N1c1ccccc1)c1ccco1,7.7,4.0,46.4*,.,50.8
CN1C(=O)c2cc(NC(=O)Nc3ccccc3)ccc2OC[C@@H]2O[C@H](CC(=O)NC3CCC3)CC[C@@H]21,-0.7,.,0.4,.,.
CSc1ccc(C2c3[nH]c4ccccc4c3CCN2C(=O)c2ccnn2C)cc1 (stereo not given),.,0.2,.,42.4*,31.3
O=C(c1cccs1)N1CCN(C(=O)c2cn(-c3ccccc3)nc2-c2ccccc2)CC1,1.4,1.3,53.7*,12.1,25.3
Cc1ccn2cc(-c3cccc(S(=O)(=O)N4CCCCC4)c3)nc2c1,-14.4,0.3,36.9,4.8,13.5
CCc1cccc2c(C(=S)N3CCCC3)c[nH]c12,-9.3,1.6,-2.9,.,-0.6
COc1cc(Cl)ccc1OCc1cc(C(=O)N(C)C2CCOC2)no1 (stereo not given),4.8,1.3,55.5*,0.9,66.2
Nc1ccccc1C#Cc1ccccc1,16.4,3.5,68.6*,38.9*,132.8*
